Most compounds without a hit are left out; they make up all but 3% or so of the library.
PLK1 PBD inh: PLK1 (human) polo-box domain binding inhibition; 2.8% of 360,000 active; Plk1 PBD binding of FITC phosphopeptide, fluorescence polarization; Potency, µM, inactives show max response, negative = inhibition, hits mostly inhibitors; also: series mostly up to about 57 µM; nearly all actives have a fitted effect of over 65% in size
12-LOX inh: inhibitors of human 12S-lipoxygenase ALOX12; P18054; purified 12hLO, xylenol orange hydroperoxide absorbance; Potency, µM (top dose mostly 108 µM), for the others: top-dose activity change, negative = inhibition, hits mostly inhibitors; 1.1% of 580,000 active
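Purified human 12hLO (150 nM final) in 25 mM Hepes, 0.01% Triton X-100, pH 7.0 was preincubated 15 min at room temperature with compound. Then 40 uM arachidonic acid was added, 30 min. Hydroperoxide was read by Fe-XO absorbance ratio 573/405 nm.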
KAT2A inh: blocks human GCN5L2 histone acetyltransferase; Q92830; GCN5L2 HAT assay, ThioGlo1 CoA-SH fluorescence; Potency, µM (series often up to 58.9 µM), for the others: at the highest dose activity change, negative = inhibition, most hits filed as inhibitors; 0.21% of 390,000 active; AID 504327
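Fluorescence readout, Ex340nm/Em540nm: ThioGlo1 (50uM final) reacts with free CoA thiol released as 20nM GCN5L2 acetylates H3(1-25) peptide (75uM) using acetyl-CoA (70uM). Compound and enzyme sat 15 min beforehand; 20 min room-temperature reaction.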
VDR inhibitor: inhibitors of human vitamin D receptor; VDR-SRC2-3 peptide fluorescence polarization, 2 h; Potency, µM, without a hit: max response, negative = inhibition, actives largely listed as inhibitors; P11473; 0.93% of 400,000 active
Target sequence (P11473 whole entry, looked up): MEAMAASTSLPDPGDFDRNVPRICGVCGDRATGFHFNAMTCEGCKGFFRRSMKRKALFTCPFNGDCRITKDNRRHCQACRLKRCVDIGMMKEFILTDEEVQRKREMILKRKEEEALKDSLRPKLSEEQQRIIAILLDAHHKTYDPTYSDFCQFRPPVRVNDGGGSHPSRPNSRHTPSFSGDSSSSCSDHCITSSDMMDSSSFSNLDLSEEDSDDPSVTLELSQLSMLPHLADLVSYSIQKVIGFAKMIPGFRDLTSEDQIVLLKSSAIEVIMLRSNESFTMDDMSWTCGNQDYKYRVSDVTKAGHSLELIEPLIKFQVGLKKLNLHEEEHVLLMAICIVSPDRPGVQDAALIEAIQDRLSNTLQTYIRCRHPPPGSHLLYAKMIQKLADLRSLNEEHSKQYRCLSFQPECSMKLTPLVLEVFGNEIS
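Fluorescence polarization assay of small-molecule disruption of VDR binding to coregulator peptide SRC2-3. Compounds and controls pin-transferred, then read after 2 h incubation at ambient room temperature.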
An asterisk follows results filed as active; i = inactive; ? = inconclusive; . = no result shown; [ ] = another dose, or the depositor's remark. Calls follow the shape of the dose curve; as a rule, active = well fitted curve in the direction sought with a large enough effect; inconclusive = small, poorly fitted or top-dose-only effect, or another doubt; inactive = no such curve, though single readings can be large; an effect the other way counts as inactive or inconclusive. % is scaled to controls: 0 for no effect and ±100 for the full control effect; potency is read from the fitted curve at half-maximal effect.

SMILES	PLK1 PBD inh	12-LOX inh	KAT2A inh	VDR inhibitor
O=C(COc1ccc(F)cc1)N1CCN(Cc2cc(=O)n3nc(-c4ccc(F)cc4)sc3n2)CC1	.	-13.6%	.	.
O=c1c2ccccc2[se]c2ccccc12	.	9.5%	.	.
CC(C)c1cc2c(c(O)c1O)[C@@]1(C(=O)O)CCCC(C)(C)[C@@H]1CC2	.	.	-23.0%	20µM*
[O]=[Sb]([OH])([OH])[c]1ccccc1	.	.	.	79.4µM*
COC(=O)Cc1ccccc1	.	-2.4%[176 µM]	.	.
O=C1NC(=O)N(c2ccc(Br)cc2)C(=O)/C1=C/c1ccsc1	4.74µM*	?	-3.2%	44.7µM*
CN1C(=O)C(=Cc2ccc(-c3cccc(Cl)c3)o2)C(=O)N(C)C1=O	.	.	-12.0%	.
Cc1c(C(=O)Cn2c(C)nc3ccccc32)c2ccccc2n1C	.	0.7%	.	.
CCCC1CCC(NC(C)C)CC1 (centres undefined)	.	26.1%	.	.
CS/C(N)=C(C#N)/C(C#N)=C(\N)SC	.	?	?	44.7µM*
CC(C)c1cc2c(c(O)c1O)[C@]1(C(=O)O)CCCC(C)(C)C1CC2 (some centres undefined)	.	.	-6.2%	44.7µM*
N/C(=N\N=C\c1ccccc1F)N[N+](=O)[O-]	.	-10.8%	.	.
O=C(O)C1=NOC2CN(CC3CC3)CC12 (centres undefined)	.	0.7%[12.5 µM]	.	.
CC[C@]1(O)CC(O[C@@H]2CC(N(C)C)C(O)C(C)O2)c2c(cc3c(c2O)C(=O)c2c(O)cccc2C3=O)C1C(=O)OC (some centres undefined)	.	.	-14.4%	31.6µM*
Fc1ccccc1CNC1CN2CCC1CC2 (centres undefined)	18.9µM*	-11.0%	-4.7%	?
CCOP1(=S)Oc2cc3c(cc2C(C(=O)OC)(C(F)(F)F)O1)OCO3 (centres undefined)	23.8µM*	?	0.6%	79.4µM*
CCOC(=O)[C@]12Cc3cc(OC)ccc3[C@H]1N(C(C)C)C(=O)c1cc(OC)ccc12	8.44µM*	?	.	.
COC(=O)Cn1cc(/C=C2\C(=O)NC(=O)N(c3ccccc3)C2=O)c2ccccc21	?	-25.9%	-7.7%	12.7%
C=CCc1c(C)[nH]c(=S)c(C#N)c1C	23.8µM*	?	-25.4%	?
O=C1NC(=O)N(CCC2=CCCCC2)C(=O)/C1=C/c1cccs1	0.752µM*	?	-10.4%	?
Cc1ccc(S(=O)(=O)Nc2ccc3c(c2)CC(=O)N([C@H](C)CO)C[C@@H](C)[C@H](CN(C)S(=O)(=O)c2ccccc2)O3)cc1	21.2µM*	-5.1%	-1.8%	?
Cc1ccccc1N1C(=O)/C(=C/c2ccco2)C(=O)NC1=S	.	.	2.24µM*	.
CCOC(=O)[C@]12Cc3cc(C)ccc3[C@H]1N(C)C(=O)c1cc(OC)ccc12	6.7µM*	0.0%	.	.
CC[C@H]1CN2CC[C@H]1C[C@@H]2CNC(=O)c1ccco1	.	96.6%[176 µM]	.	.
CCCCn1c(NS(=O)(=O)c2ccccc2)c(C(=O)OCC)c2nc3ccccc3nc21	?	0.3%	25.1µM*	44.7µM*
SMILES	PLK1 PBD inh	12-LOX inh	KAT2A inh	VDR inhibitor
CC(C)(C)CN1CCC2(CN[S+](=O)([O-])c3cccnc3O2)C1 (centres undefined)	.	0.5%[6.33 µM]	.	.
O=C(Cc1ccccc1)OCc1ccccc1	-10.6%	8.7%	3.6%	-2.0%
CC(=O)Nc1ccc(S(=O)(=O)NC[C@H]2C[C@@H]3CCN2C[C@@H]3c2cc(-c3ccccc3)nn2C)cc1	.	6.5%	.	.
O=C1NC(=O)C(=O)C(=O)N1	.	.	-13.3%	3.16µM*
Cc1ccccc1N1C(=O)NC(=O)/C(=C/c2ccc(N3CCOCC3)o2)C1=O	89.6%	?	-8.7%	-3.6%
O=C1NC(=O)C(=Cc2ccccc2Oc2ccc(F)cc2)C(=O)N1	11.9µM*	?	-2.0%	50.1µM*
CCCCc1cn(C[C@H]2C[C@@H]3CCN2C[C@@H]3C(=O)NCc2ccc(F)cc2)nn1	.	2.7%[176 µM]	.	.
N#CC(C#N)=NNc1ccc(OC(F)(F)F)cc1	.	?	?	0.891µM*
Cc1oc2cc(OCC(=O)N3CCN(CCO)CC3)ccc2c(=O)c1Oc1ccccc1	.	-0.6%	.	.
CCOC(=O)c1c(C)c(P(=S)(N2CCOCC2)N2CCOCC2)n(C)c1C	26.7µM*	32.4%	-6.1%	6.7%
CCOP(=S)(OCC)Oc1nc(Cl)c(Cl)cc1Cl	29.9µM*	-25.4%	?	31.6µM*
CSc1nc(N)c(N=Nc2ccc([As](=O)(O)O)cc2)c(=O)[nH]1	10.6µM*	?	-8.6%	50.1µM*
CC1(C(=O)O)CCCC2(C)c3cc(O)ccc3CCC12 (centres undefined)	-17.2%	-17.8%	.	6.1%
C[n+]1ccc(-c2ccncc2)cc1	2.0%	12.6µM*	-2.6%	5.6%
CCCCn1c(N)c(C(=O)NCCN2CCOCC2)c2nc3ccccc3nc21	-8.1%	-19.0%	-15.9%	-7.1%
c1ccc(Nc2cc3c(cn2)CN(CC2CC2)CCN3)cc1	.	47.2%[176 µM]	.	.
O=C(NC[C@H]1C[C@@H]2CCN1C[C@@H]2CN1CCN(c2ccc(F)cc2)CC1)Nc1cccc(F)c1	.	-6.9%	.	.
COc1ccc(C(=O)CCNc2ccc(F)cc2)cc1	-6.2%	i	30.9%	7.2%
O=C(CCl)c1ccc(Oc2ccc(C(=O)CCl)cc2)cc1	.	.	?	7.08µM*
O=C(O)c1ccc2c(c1)C1C(Cl)C(Sc3ccccc3[N+](=O)[O-])CC1C(c1cccc([N+](=O)[O-])c1)N2 (centres undefined)	18.9µM*	.	-24.9%	7.2%
CCOC(=O)N(c1ccccc1)P1(=S)OCCO1	11.9µM*	0.7%	2.3%	79.4µM*
O=C(Cc1ccc(Cl)cc1)N1Cc2ccccc2CC2(CCCN2CC2CCNC2)C1 (centres undefined)	.	6.5%[6.33 µM]	.	.
CC(C)N1C[C@@H]2OCC(=O)N(Cc3ccccn3)[C@@H]2C1	.	61.2%[176 µM]	.	.
CCOc1ccc(N2C(=O)NC(=O)/C(=C/c3cnc(SC)nc3)C2=O)cc1	10.6µM*	-17.3%	-3.0%	39.8µM*
O=C(O)COc1ccc(Br)cc1C(c1c(C(=O)O)[nH]c2ccccc12)c1c(C(=O)O)[nH]c2ccccc12	26.7µM*	.	?	?
SMILES	PLK1 PBD inh	12-LOX inh	KAT2A inh	VDR inhibitor
CSc1ncc(/C=C2/C(=O)NC(=O)N(c3ccc(C)cc3)C2=O)cn1	9.47µM*	?	-9.9%	39.8µM*
COc1ccc(N=Nc2c(O)[nH]c(=S)[nH]c2=O)cc1	-20.3%	?	1.4%	-8.3%
N/C(=N\N=C/c1ccc(-c2ccc(O)c(C(=O)O)c2)o1)N[N+](=O)[O-]	11.2µM*	?	?	-8.7%
COc1ccc2nc(/N=C/c3c(O)n(-c4cccc(Cl)c4)c(=O)[nH]c3=O)sc2c1	-29.6%	-10.4%	-1.3%	50.1µM*
Clc1ccc(C(Cl)(Cl)Cl)c(Cl)c1	10.6µM*	?	1.2%	1.1%
O=C([C@H]1CN2CCC1C[C@@H]2Cn1cc(COc2ccccc2)nn1)N1CCOCC1 (some centres undefined)	.	7.9%[176 µM]	.	.
Cc1ccc(N2C(=O)NC(=O)/C(=C/c3cnn(-c4ccc(C)cc4)c3)C2=O)cc1	1.19µM*	-24.5%	-2.6%	?
CC(C)NC(=O)NC[C@H]1C[C@@H]2CCN1C[C@@H]2c1cc(-c2ccc(F)cc2)nn1C	.	55.2%[176 µM]	.	.
Cc1ccccc1-c1ccc2n(c1=O)C[C@H]1C[C@@H]2CN(C(=O)NC2CCCCC2)C1	.	100.0%[176 µM]	.	.
O=C(O)c1cccc2c1NC(c1cccc([N+](=O)[O-])c1)C1CC(Sc3ccccc3[N+](=O)[O-])C(Cl)C21 (centres undefined)	13.4µM*	8.91µM*	-3.7%	58.9%

Source: PubChem BioAssay
